# PubChem BioAssay
# Activity calls are given as the source filed them. Unless noted, no rule for the calls is given here.
# Tests used:
# [1] = compounds binding Alexa647 anti-His antibody – biochemical, small-molecule microarray, 635 nm fluorescence, artefact control for SMM control protein annotation, primary screen (AID 1128); conditions: higher = more signal;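 also: score merges feature fluorescence with signal-to-noise for each printed compound spot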
# [2] = system: Human papillomavirus type 1a E7 protein (residues 1-88); experiment: HPV1a E7 small-molecule binders, primary screen, biochemical, small-molecule microarray, residues 1-88, 635 nm (AID 1129); conditions: small-molecule microarray binding, fluorescence 635 nm; higher = more signal
# [3] = target: Focal adhesion kinase 1 (Homo sapiens) (UniProt Q05397); experiment: PTK2 protein binding on printed compound slides – biochemical, small-molecule microarray, 635/667 nm fluorescence, BSA, DTT, primary screen (AID 1130); conditions: 635 nm fluorescence, higher = more signal;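 also: composite of spot emission at 667 nm and signal to noise over triplicate slides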
# [4] = system: Fibrinogen (Alexa647-labelled); experiment: Alexa647-fibrinogen binding to printed small molecules – biochemical, small-molecule microarray, 635/667 nm fluorescence, artefact control for SMM control-protein annotation, profiling panel (AID 1131); conditions: fibrinogen-A647 binding fluorescence, higher = more signal;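 also: z-score merges 667 nm fluorescence with per-spot signal-to-noise over triplicate slides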
# [5] = target: Follistatin (Homo sapiens) (UniProt P19883); experiment: FST protein binding to printed compounds – biochemical, small-molecule microarray, 635/667 nm fluorescence, primary screen (AID 1132); conditions: 635 nm fluorescence, higher = more signal
# [6] = target: Fibroblast growth factor 2 (Homo sapiens) (UniProt P09038); experiment: basic fibroblast growth factor binding to printed compounds – biochemical, small-molecule microarray, 635/667 nm fluorescence, primary screen (AID 1133); conditions: FGF2, fluorescence 635/667, higher = more signal
# [7] = JC-1 mitochondrial potential readout, lung cancer cells – cell-based, A549, JC-1 fluorescence, basal, 24 h, 100 nL, profiling panel (AID 1138); conditions: higher = more signal;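 also: A549 lung adenocarcinoma cells under basal conditions with no added stimulus; test concentration not given here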
# Lefty1 = Lefty1 protein binding to printed compounds – biochemical, small-molecule microarray, 635/667 nm fluorescence, primary screen (AID 1139); conditions: fluorescence 635/667, higher = more signal
# [8] = system: wheat germ agglutinin (Triticum aestivum), Alexa647-labelled; experiment: Alexa647-WGA lectin binding to printed small molecules – biochemical, small-molecule microarray, 635/667 nm fluorescence, artefact control for SMM control-protein annotation, profiling panel (AID 1140); conditions: WGA-A647 binding, 635 nm fluorescence, higher = more signal;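 also: score merges 667 nm feature emission with signal to noise over triplicate slides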
# [9] = target: Luciferin 4-monooxygenase (Photinus pyralis) (UniProt P08659); experiment: inhibition of purified Photinus pyralis luciferase – biochemical, luminescence, purified enzyme, 2006 set, primary screen (AID 1141); conditions: purified firefly luciferase, SteadyGlo luminescence, 30 min; higher = more signal, called active from +8 up or from −8 down;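 also: cell-free assay with purified firefly luciferase at 100 ng per well in PBS; test concentration not given here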
# [10] = system: Wnt5a (protein binding on small-molecule microarray); experiment: small molecules binding Wnt5a protein – biophysical, small-molecule microarray, 635/667 nm fluorescence, primary screen (AID 1142); conditions: 635 nm fluorescence, higher = more signal;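 also: fluorescence read at 667 nm with signal to noise per printed feature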
# [11] = ATP-based viability of Huh7 replicon cells – cell-based, CellTiter-Glo luminescence, basal, 48 h, cytotoxicity control for HCV replication inhibitor project, primary screen (AID 1143); conditions: higher = more signal, called active from +8 up or from −8 down;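 also: Huh7 hepatoma cells carrying a hepatitis C replication reporter with no stimulus; test concentration not given here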
# [12] = Pseudomonas biofilm growth suppression – PAO1 strain, BacTiter-Glo luminescence, LB-PBS, primary screen (AID 1144); conditions: P. aeruginosa PAO1 biofilm, 12 h, higher = more signal
# [13] = basal CRE-LacZ reporter activity in PC12 – cell-based, unstimulated, primary screen (AID 1145); conditions: no forskolin, luminescence, 4.5 h, higher = more signal, called active from +8 up or from −8 down
# [14] = forskolin-driven CRE-LacZ activity in PC12 – cell-based, CRE-LacZ reporter, forskolin-stimulated, primary screen (AID 1146); conditions: luminescence, 4.5 h, higher = more signal, called active from +8 up or from −8 down;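 also: PC12 cells with 6xCRE LacZ reporter stimulated by forskolin 10 µM; beta-galactosidase reporter signal reflecting CREB driven transcription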
# [15] = target: Streptavidin (Streptomyces avidinii) (UniProt P22629); experiment: compounds binding control protein streptavidin – biophysical, small-molecule microarray, 635/667 nm fluorescence, artefact control for SMM compound annotation, primary screen (AID 1147); conditions: higher = more signal;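 also: signal reflects streptavidin binding to arrayed compounds as a control protein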
# [16] = probe aInhba binding on compound microarray – biochemical, small-molecule microarray, 635/667 nm fluorescence, primary screen (AID 1148); conditions: higher = more signal;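 also: score merges 667nm spot fluorescence with signal-to-noise for antibody binding to printed compounds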
# Torsin-1A (Homo sapiens) [17] = target: Torsin-1A (Homo sapiens) (UniProt O14656); experiment: TOR1A wild-type binding on microarray – cell lysate, small-molecule microarray, lysate, 635/667 nm, primary screen (AID 1149); conditions: COS7 hTOR1A-WT lysate, 635 nm fluorescence, higher = more signal
# Torsin-1A (Homo sapiens) [18] = target: Torsin-1A (Homo sapiens) (UniProt O14656); experiment: torsin A mutant lysate binding on microarrays – cell lysate, small-molecule microarray, COS7 lysate, 635/667 nm fluorescence, primary screen (AID 1150); conditions: COS7 hTOR1A mutant lysate, 635 nm fluorescence, higher = more signal;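 also: score pools 667 nm emission and signal to noise measuring lysate protein binding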
# [19] = system: Sonic hedgehog protein (Shh); experiment: Sonic hedgehog microarray binding compounds – biochemical, small-molecule microarray, 635/667 nm fluorescence, primary screen (AID 1151); conditions: 635 nm fluorescence, higher = more signal;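 also: Shh protein binding to compounds spotted on small-molecule microarray slides; score combines spot fluorescence intensity with signal-to-noise across triplicate slides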
# Sequence of Torsin-1A (Homo sapiens) (O14656 whole entry, looked up): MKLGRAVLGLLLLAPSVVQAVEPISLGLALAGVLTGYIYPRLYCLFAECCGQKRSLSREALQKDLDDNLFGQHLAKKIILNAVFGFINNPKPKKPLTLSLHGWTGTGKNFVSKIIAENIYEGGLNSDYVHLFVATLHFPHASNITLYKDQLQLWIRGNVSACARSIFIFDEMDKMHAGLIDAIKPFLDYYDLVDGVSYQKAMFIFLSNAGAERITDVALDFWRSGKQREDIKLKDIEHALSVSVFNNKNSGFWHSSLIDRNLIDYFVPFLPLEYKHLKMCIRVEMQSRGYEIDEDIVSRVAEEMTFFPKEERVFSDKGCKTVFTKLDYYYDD
# Sequence of Streptavidin (Streptomyces avidinii) (P22629 whole entry, looked up): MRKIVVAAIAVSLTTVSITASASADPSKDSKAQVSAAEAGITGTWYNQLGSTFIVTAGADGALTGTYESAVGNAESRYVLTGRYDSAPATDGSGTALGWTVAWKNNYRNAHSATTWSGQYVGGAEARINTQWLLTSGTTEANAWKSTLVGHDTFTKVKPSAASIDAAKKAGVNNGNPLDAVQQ
# Sequence of Fibroblast growth factor 2 (Homo sapiens) (P09038 whole entry, looked up): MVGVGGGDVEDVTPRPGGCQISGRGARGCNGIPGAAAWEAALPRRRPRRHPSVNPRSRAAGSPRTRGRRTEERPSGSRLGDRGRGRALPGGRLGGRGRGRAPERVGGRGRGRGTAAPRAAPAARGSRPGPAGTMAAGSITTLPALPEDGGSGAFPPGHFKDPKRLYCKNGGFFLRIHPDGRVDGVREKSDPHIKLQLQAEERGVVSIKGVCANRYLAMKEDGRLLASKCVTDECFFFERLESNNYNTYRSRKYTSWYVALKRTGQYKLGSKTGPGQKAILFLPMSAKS
# Sequence of Follistatin (Homo sapiens) (P19883 whole entry, looked up): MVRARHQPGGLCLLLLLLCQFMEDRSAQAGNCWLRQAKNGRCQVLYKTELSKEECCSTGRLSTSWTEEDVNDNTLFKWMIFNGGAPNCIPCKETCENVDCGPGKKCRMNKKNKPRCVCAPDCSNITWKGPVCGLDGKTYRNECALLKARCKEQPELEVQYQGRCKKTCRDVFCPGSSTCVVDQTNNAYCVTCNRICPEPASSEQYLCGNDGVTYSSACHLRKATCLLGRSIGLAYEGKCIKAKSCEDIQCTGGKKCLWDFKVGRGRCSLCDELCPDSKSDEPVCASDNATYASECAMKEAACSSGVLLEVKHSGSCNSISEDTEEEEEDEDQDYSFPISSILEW
# Sequence of Luciferin 4-monooxygenase (Photinus pyralis) (P08659 whole entry, looked up): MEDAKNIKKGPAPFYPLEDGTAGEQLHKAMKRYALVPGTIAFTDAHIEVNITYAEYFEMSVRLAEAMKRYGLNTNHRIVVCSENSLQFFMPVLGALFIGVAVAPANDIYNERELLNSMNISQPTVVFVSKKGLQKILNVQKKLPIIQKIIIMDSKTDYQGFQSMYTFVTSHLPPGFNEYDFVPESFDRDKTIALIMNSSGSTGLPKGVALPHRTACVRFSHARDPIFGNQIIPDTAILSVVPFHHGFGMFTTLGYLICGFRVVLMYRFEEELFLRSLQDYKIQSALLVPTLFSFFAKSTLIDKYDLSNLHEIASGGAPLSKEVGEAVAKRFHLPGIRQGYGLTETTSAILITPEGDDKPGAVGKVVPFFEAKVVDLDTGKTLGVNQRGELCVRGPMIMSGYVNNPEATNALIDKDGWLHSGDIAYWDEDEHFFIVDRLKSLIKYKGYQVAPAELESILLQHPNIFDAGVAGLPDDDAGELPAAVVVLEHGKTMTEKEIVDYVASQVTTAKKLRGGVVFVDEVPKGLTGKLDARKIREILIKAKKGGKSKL
# Sequence of Focal adhesion kinase 1 (Homo sapiens) (Q05397 whole entry, looked up): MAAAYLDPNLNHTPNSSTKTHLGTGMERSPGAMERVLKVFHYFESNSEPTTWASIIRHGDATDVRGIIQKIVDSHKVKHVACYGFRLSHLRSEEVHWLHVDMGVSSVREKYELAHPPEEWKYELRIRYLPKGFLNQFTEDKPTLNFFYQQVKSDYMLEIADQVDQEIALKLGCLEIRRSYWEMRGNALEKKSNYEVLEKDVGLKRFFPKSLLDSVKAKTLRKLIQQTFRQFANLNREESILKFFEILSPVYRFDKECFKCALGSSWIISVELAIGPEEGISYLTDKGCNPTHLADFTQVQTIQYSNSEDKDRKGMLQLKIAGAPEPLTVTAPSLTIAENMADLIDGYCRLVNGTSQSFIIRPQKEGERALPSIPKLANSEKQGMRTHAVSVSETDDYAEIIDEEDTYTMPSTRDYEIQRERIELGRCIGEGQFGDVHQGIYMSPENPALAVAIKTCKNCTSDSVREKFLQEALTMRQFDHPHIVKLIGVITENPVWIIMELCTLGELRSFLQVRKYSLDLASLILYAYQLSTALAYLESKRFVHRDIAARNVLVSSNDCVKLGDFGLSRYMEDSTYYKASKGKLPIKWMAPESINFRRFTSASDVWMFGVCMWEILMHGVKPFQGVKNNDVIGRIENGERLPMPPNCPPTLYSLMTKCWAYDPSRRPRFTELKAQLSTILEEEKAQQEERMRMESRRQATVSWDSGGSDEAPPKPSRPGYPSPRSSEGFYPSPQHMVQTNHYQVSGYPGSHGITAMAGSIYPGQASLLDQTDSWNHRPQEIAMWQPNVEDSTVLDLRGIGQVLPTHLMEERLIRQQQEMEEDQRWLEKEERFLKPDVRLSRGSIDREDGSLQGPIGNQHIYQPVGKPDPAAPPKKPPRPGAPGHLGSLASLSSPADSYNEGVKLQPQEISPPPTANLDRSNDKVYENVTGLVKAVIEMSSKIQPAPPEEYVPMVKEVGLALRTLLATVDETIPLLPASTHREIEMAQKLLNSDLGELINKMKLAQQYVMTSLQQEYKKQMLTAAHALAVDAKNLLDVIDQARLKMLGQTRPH
SMILES,composite z-score [1],composite z-score [2],composite z-score [3],composite z-score [4],composite z-score [5],composite z-score [6],z-score [7],composite z-score (Lefty1),composite z-score [8],z-score [9],composite z-score [10],z-score [11],z-score [12],z-score [13],z-score [14],composite z-score [15],composite z-score [16],composite z-score (Torsin-1A (Homo sapiens) [17]),composite z-score (Torsin-1A (Homo sapiens) [18]),composite z-score [19]
C=C(COC)/C(=C/C[C@H](OC(=O)c1ccncc1)c1cccc(OCCO)c1)c1cnc2ccccc2c1,2.08,1.22,0.521,0.893,1.36,0.694,0.365,1.62,1.4,-0.631 (inactive),0.154,0.0839 (inactive),0.0918 (inactive),0.769 (inactive),0.506 (inactive),1.7,0.322,0.839,0.897,2.02
COC(=O)C1(CC(C)C)C=C2C(=C(C(C)C)C(=O)C2C)CN1 (stereo not given),0.928,-1.05,0.208,-0.653,-1.04,-0.688,0.44,-0.746,0.323,1.66 (inactive),-0.187,0.254 (inactive),0.825 (inactive),1.34 (inactive),-0.872 (inactive),-0.469,-0.0791,-0.742,-0.15,-0.702
COCCOC(=O)N1C(=O)[C@@]2(c3cc(C#Cc4ccc(OC)cc4)ccc31)[C@H](C(=O)N1CCCCCCC1)[C@H]1C(=O)O[C@H](c3ccccc3)[C@H](c3ccccc3)N1[C@@H]2c1ccccc1OCCO,0.32,1.21,0.628,0.495,1.49,1.54,-0.864,1.62,0.614,0.197 (inactive),1.15,-0.751 (inactive),-1.4 (inactive),-1.42 (inactive),0.323 (inactive),1.53,1.59,1.43,1.18,1.9
C=CCC(OC(C)=O)[C@@H]1[C@@H](N(Cc2ccc(-c3cccc(C(F)(F)F)c3)o2)C(=O)Cc2ccc(F)cc2)c2cc(OCCCO)ccc2N1C(=O)c1ccc2ccccc2c1 (stereo not given in full),-0.118,-0.783,-0.192,-1.67,0.426,-0.451,0.637,0.479,-0.486,0.354 (inactive),-0.314,-0.376 (inactive),-0.25 (inactive),0.279 (inactive),0.914 (inactive),-0.488,-0.2,-0.954,-0.244,0.718
CCCCN1CC=CC23O[C@@H]4/C=C\CCC(C)OC(=O)C4[C@H]2C(=O)N(C(C)CO)[C@@H]3C1=O (stereo not given in full),-0.0307,-1.41,0.578,-0.526,-0.16,-0.379,0.256,-0.034,-0.128,-0.762 (inactive),-0.0151,0.24 (inactive),-0.297 (inactive),-0.497 (inactive),-0.21 (inactive),-0.447,-0.161,-0.185,-1.01,-0.0387
COC(=O)[C@@]1(Cc2ccccc2)[C@@H]2[C@@H](CC(=O)[C@H]2CC(=O)C(=O)N(C)C)CN1C(=O)c1ccccc1,1.33,0.577,0.434,0.601,-0.155,-0.112,1.19,-0.575,0.0553,0.558 (inactive),-0.087,-0.0162 (inactive),-0.621 (inactive),0.201 (inactive),0.983 (inactive),0.315,-0.0963,-0.115,0.417,-0.829
O=C1C2C=CC(C(O)c3ccc([N+](=O)[O-])cc3)N(Nc3ccccc3)C2C(=O)N1c1ccccc1 (stereo not given),0.175,0.976,1.38,1.02,0.544,-0.239,-0.467,0.27,0.611,-0.284 (inactive),0.0051,0.0203 (inactive),-0.0023 (inactive),-0.333 (inactive),0.495 (inactive),-0.146,-0.101,-0.132,0.221,-0.653
COC(=O)C1=CC(CCCO)=CC(C2CC2)N(Cc2cccc(OC(F)(F)F)c2)C=C1C(=O)OC (stereo not given),1,0.846,1.03,0.884,0.0058,-0.653,1.1,0.126,0.824,0.189 (inactive),0.172,-1.15 (inactive),-0.393 (inactive),-0.0243 (inactive),0.969 (inactive),0.307,0.0711,-0.38,0.497,-0.153
CC(c1ccccc1)C(O)C1C=CC2C(=O)N(c3ccccc3)C(=O)C2N1Nc1ccc(C#N)cc1 (stereo not given),2.19,1.22,0.648,0.993,1.12,0.329,1.03,1.12,0.772,-0.424 (inactive),0.644,-0.661 (inactive),-1.26 (inactive),-0.136 (inactive),0.721 (inactive),0.17,0.179,0.618,0.739,1.18
CC(=O)NCCCC[C@@H]1NC(=O)[C@H]2C[C@@H](C(=O)NCCCCCC[N+](C)(C)C)[C@@H](c3ccc(O)cc3)N2C1=O,1.54,1.08,0.26,-0.0238,1.26,0.862,-0.431,1.41,0.16,0.512 (inactive),-0.127,-0.385 (inactive),-1.42 (inactive),-1.35 (inactive),-0.665 (inactive),-0.448,0.0857,1.4,1.75,2.1
